Test results from the supplement of paper PMC10849652.
Targets with a hit are over-represented here; the source holds about 7,900 in all. About 0.6% of all pairs of compound and target were hits.

Assays:
Test in all cases: log2 fold change, soluble protein after heating vs DMSO (PISA); higher = thermal stabilisation; K562 cells, 10 uM, 30 min; active = over 0.2 and 3.5 SD of the protein, either way, in both replicates (recomputed)
[1] = compound: C1=CC=C(C=C1)[C@H](COC2=CC3=C(C=C2)NC(=O)N3)NC(=O)C4=CC=CN(C4=O)CC5=CC(=C(C=C5)F)F
Procedure, shortened: (§1)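 Soluble protein was quantified by TMTpro 16plex LC-MS/MS after channel sums were equalised. It was obtained as the supernatant after 21,000xg for 90 min from pooled aliquots of K562 cells (2×10^6 cells/mL, 10 μM compound, 30 min) heated for 3 min across 48°C-58°C and extracted in PBS with 0.5% NP-40 at 4°C. Thermal stability values are relative to control samples and come from duplicates. They are given as log2 fold changes.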

[2] = compound: CC1=C(SC2=C1C(=N[C@H](C3=NN=C(N32)C)CC(=O)N)C4=CC=C(C=C4)Cl)C
Procedure, shortened: as §1

[3] = compound: CC1=C2C(=CC=C1)N=C(N(C2=O)C3=CC=CC=C3C)CN4C=NC5=C(N=CN=C54)N
Procedure, shortened: as §1

[4] = compound: Cc1sc2c(c1C)C(c1ccc(Cl)cc1)=N[C@@H](CC(=O)OC(C)(C)C)c1nnc(C)n1-2
Procedure, shortened: as §1

[5] = compound: c1ccc([C@@H]2C[C@H]2NC2CCNCC2)cc1
Procedure, shortened: as §1

Measured: log2 fold change

PEA15 isoform 2 (UniProt Q15121)
UniProt Q15121, sequence (Q15121 whole entry, looked up): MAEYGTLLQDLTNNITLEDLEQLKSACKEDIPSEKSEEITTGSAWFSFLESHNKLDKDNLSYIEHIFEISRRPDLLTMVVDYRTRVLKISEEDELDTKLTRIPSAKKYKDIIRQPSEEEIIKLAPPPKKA
inactive: [1] -0.014 | [2] 0.1 | [3] 0.116 | [4] -0.063 | [5] -0.015

PRPF3 (UniProt O43395)
inactive: [1] -0.09 | [2] -0.208 | [3] 0.08 | [4] -0.017 | [5] 0.115

PRKD2 isoform 3 (UniProt Q9BZL6)
inactive: [1] -0.051 | [2] 0.238 | [3] -0.057 | [4] 0.064 | [5] 0.028

PSMD9 (UniProt O00233)
inactive: [1] 0.014 | [2] 0.017 | [3] -0.004 | [4] 0.007 | [5] 0.016

RAB11FIP1 (UniProt Q6WKZ4)
inactive: [1] 0.041 | [2] 0.071 | [3] 0.086 | [4] -0.006 | [5] 0.046

PDSS2 (UniProt Q86YH6)
inactive: [1] -0.066 | [2] 0.052 | [3] 0.085 | [4] 0.005 | [5] 0.094

PRKCD (UniProt Q05655)
inactive: [1] -0.05 | [2] 0.082 | [3] 0.071 | [4] 0.004 | [5] -0.021

PRPF38A (UniProt Q8NAV1)
inactive: [1] 0.014 | [2] -0.011 | [3] 0.024 | [4] 0.007 | [5] 0.015

POLR2M (UniProt Q6EEV4)
inactive: [1] 0.092 | [2] 0.105 | [3] -0.002 | [4] -0.128 | [5] -0.107

PRKAR2A (UniProt P13861)
inactive: [1] 0.044 | [2] 0.046 | [3] 0.054 | [4] 0.018 | [5] -0.003

PIP4K2C (UniProt Q8TBX8)
inactive: [1] -0.148 | [2] 0.034 | [3] 0.05 | [4] -0.029 | [5] -0.042

PLIN2 (UniProt Q99541)
UniProt Q99541, sequence (Q99541 whole entry, looked up): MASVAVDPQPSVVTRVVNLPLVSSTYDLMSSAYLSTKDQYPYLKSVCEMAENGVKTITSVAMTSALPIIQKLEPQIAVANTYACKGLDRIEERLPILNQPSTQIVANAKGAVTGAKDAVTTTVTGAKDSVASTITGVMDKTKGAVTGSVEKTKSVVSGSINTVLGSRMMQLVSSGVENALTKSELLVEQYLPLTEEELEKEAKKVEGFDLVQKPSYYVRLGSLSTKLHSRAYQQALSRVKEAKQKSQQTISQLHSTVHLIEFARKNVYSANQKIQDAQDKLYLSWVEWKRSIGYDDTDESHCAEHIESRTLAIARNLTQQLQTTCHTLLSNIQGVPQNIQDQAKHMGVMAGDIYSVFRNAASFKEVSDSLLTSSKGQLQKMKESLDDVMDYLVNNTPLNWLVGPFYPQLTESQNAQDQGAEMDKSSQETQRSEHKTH
inactive: [1] -0.063 | [2] -0.006 | [3] 0.093 | [4] 0.004 | [5] 0.015

PCLAF (UniProt Q15004)
UniProt Q15004, sequence (Q15004 whole entry, looked up): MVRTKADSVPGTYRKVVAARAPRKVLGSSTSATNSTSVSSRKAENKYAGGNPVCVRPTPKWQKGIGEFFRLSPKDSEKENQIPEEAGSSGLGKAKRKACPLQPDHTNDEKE
inactive: [1] 0.055 | [2] -0.022 | [3] -0.045 | [4] 0.02 | [5] 0.07

PIK3C3 (UniProt Q8NEB9)
inactive: [1] -0.038 | [2] 0.005 | [3] 0.009 | [4] 0.009 | [5] -0.01

PPID (UniProt Q08752)
inactive: [1] -0.079 | [2] 0.031 | [3] 0.036 | [4] -0.035 | [5] -0.031

PELO (UniProt Q9BRX2)
inactive: [1] -0.037 | [2] 0.116 | [3] 0.103 | [4] 0.064 | [5] -0.049

PYGB (UniProt P11216)
inactive: [1] 0.024 | [2] 0.037 | [3] 0.003 | [4] 0.015 | [5] -0.003

PCID2 (UniProt Q5JVF3)
inactive: [1] -0.18 | [2] 0.057 | [3] 0.159 | [4] 0.033 | [5] -0.071

QKI (UniProt Q96PU8)
inactive: [1] -0.016 | [2] 0.039 | [3] 0.105 | [4] -0.082 | [5] 0.01

PSMB4 (UniProt P28070)
UniProt P28070, sequence (P28070 whole entry, looked up): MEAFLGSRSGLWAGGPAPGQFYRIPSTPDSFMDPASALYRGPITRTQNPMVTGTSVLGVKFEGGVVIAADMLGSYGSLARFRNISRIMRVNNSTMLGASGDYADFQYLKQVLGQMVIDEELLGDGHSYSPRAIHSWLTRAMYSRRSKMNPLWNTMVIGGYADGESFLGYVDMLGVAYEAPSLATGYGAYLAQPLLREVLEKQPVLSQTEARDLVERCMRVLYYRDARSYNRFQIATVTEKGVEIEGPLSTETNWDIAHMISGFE
inactive: [1] 0.024 | [2] -0.037 | [3] -0.038 | [4] -0.009 | [5] 0.03

PNPLA2 (UniProt Q96AD5)
inactive: [1] 0.06 | [2] 0.014 | [3] 0.037 | [4] 0.068 | [5] -0.046

PPT2 isoform 3 (UniProt Q9UMR5)
UniProt Q9UMR5, sequence (Q9UMR5 whole entry, looked up): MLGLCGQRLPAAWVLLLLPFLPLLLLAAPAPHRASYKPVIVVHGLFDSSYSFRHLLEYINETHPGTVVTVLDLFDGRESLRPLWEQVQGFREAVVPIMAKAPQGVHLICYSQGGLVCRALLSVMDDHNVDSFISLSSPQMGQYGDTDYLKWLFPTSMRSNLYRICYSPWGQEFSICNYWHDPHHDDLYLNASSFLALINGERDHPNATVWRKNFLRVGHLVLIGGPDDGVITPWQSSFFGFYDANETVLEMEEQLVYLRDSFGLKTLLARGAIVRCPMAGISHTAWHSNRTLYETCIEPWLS
inactive: [1] 0.015 | [2] -0.062 | [3] -0.011 | [4] -0.053 | [5] 0.03

PCGF2 (UniProt P35227)
inactive: [1] -0.046 | [2] 0.133 | [3] -0.015 | [4] 0.002 | [5] -0.05

POLR3D (UniProt P05423)
inactive: [1] 0.008 | [2] -0.072 | [3] -0.013 | [4] 0.056 | [5] 0.096

QRICH1 (UniProt Q2TAL8)
inactive: [1] -0.029 | [2] -0.148 | [3] 0 | [4] -0.02 | [5] -0.016

PEX7 (UniProt O00628)
active: [1] -0.371
inactive: [2] 0.035 | [3] 0.136 | [4] 0.021 | [5] -0.03

PELP1 (UniProt Q8IZL8)
inactive: [1] 0 | [2] 0.006 | [3] -0.028 | [4] -0.044 | [5] -0.013

PUF60 (UniProt Q9UHX1)
inactive: [1] 0.031 | [2] 0.033 | [3] 0.081 | [4] -0.036 | [5] 0.007

PARP1 (UniProt P09874)
inactive: [1] -0.098 | [2] 0.027 | [3] 0.182 | [4] -0.069 | [5] -0.101

PTPN12 (UniProt Q05209)
UniProt Q05209, sequence (Q05209 whole entry, looked up): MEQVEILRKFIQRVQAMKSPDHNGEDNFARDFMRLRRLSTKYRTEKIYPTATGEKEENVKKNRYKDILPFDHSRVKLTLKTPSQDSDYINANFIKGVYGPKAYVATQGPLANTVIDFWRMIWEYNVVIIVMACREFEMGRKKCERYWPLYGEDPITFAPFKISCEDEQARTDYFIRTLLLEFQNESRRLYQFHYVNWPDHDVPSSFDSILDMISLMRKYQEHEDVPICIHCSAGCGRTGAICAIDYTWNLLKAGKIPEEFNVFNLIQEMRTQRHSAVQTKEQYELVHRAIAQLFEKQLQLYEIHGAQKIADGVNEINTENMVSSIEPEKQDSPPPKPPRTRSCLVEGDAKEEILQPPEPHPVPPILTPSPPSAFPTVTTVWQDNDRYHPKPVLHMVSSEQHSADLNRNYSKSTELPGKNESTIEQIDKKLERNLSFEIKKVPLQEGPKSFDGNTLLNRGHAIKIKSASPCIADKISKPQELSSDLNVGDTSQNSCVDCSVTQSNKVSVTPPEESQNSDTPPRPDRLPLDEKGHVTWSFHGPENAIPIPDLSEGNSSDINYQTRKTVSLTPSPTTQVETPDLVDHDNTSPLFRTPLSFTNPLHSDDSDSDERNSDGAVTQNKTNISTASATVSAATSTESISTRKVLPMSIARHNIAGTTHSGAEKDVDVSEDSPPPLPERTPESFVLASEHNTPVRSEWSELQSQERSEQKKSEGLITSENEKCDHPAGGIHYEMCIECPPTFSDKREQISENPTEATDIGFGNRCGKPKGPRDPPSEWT
inactive: [1] 0.035 | [2] 0.034 | [3] 0.091 | [4] 0.024 | [5] 0.015

PIK3CD (UniProt O00329)
UniProt O00329, sequence (O00329 whole entry, looked up): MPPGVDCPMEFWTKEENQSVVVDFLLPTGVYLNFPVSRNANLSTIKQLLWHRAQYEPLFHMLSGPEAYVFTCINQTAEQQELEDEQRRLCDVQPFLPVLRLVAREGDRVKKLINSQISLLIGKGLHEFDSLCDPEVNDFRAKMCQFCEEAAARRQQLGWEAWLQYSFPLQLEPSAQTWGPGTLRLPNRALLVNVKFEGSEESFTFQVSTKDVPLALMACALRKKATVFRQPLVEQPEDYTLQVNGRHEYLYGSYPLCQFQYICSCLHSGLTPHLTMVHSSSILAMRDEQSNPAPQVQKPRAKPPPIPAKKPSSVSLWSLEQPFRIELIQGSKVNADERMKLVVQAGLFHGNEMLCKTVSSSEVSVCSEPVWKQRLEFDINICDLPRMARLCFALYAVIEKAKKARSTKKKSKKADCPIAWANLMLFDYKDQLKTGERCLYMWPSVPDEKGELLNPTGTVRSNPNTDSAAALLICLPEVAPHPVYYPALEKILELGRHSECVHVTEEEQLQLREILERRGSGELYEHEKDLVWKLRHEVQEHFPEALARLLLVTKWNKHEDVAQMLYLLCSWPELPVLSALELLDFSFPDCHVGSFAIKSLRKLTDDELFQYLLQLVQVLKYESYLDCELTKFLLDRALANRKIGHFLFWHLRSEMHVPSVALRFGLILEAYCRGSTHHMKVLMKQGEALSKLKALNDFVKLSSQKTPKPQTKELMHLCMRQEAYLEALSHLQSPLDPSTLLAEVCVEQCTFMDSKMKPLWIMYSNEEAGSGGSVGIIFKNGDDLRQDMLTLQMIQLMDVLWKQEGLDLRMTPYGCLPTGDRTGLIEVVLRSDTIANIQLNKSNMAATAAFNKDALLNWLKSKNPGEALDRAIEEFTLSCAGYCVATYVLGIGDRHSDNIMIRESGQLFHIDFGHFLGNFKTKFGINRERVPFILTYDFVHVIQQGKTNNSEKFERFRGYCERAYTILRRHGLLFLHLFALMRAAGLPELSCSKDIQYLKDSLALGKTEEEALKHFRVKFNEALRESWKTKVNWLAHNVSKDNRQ
inactive: [1] -0.166 | [2] -0.126 | [4] -0.086 | [5] 0.018
active: [3] 0.424

PSMC1 (UniProt P62191)
inactive: [1] 0.047 | [2] -0.09 | [3] -0.002 | [4] 0 | [5] 0

PPP2R5C isoform 4 (UniProt Q13362)
UniProt Q13362, sequence (Q13362 whole entry, looked up): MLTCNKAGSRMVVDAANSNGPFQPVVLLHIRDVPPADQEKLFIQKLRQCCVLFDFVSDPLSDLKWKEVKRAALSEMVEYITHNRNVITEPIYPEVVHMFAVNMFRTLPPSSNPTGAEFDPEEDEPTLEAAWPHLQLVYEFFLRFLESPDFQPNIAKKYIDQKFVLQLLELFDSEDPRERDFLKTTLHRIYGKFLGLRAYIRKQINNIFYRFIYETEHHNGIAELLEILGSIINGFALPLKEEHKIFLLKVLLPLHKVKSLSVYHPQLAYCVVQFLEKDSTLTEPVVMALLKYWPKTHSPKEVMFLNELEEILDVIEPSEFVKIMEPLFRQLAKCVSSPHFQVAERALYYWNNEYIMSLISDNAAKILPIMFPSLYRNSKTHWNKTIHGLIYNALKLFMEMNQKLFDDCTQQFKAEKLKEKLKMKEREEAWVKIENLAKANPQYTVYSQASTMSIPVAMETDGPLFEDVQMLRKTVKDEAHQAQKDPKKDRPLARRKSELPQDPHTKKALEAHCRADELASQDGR
inactive: [1] -0.03 | [2] -0.003 | [3] 0.117 | [4] -0.019 | [5] 0.012

PDIK1L (UniProt Q8N165)
inactive: [1] -0.255 | [2] 0.001 | [3] 0.044 | [4] 0.062 | [5] -0.005

PRIM2 (UniProt P49643)
inactive: [1] -0.07 | [2] 0.063 | [3] 0.189 | [4] 0.014 | [5] -0.092

PSMD5 (UniProt Q16401)
inactive: [1] 0 | [2] 0.028 | [3] 0.006 | [4] -0.006 | [5] -0.001

PHKA2 (UniProt P46019)
inactive: [1] -0.018 | [2] -0.003 | [3] 0.053 | [4] 0.023 | [5] 0.024

POMP (UniProt Q9Y244)
inactive: [1] -0.101 | [2] -0.077 | [3] -0.069 | [4] -0.018 | [5] -0.009

POLR2G (UniProt P62487)
inactive: [1] 0.082 | [2] 0.176 | [3] 0.001 | [4] 0.167 | [5] -0.016

POTEI (UniProt P0CG38)
inactive: [1] 0.025 | [2] 0.012 | [3] -0.059 | [4] -0.03 | [5] -0.002

PIP4K2B (UniProt P78356)
inactive: [1] -0.102 | [2] 0.018 | [3] -0.034 | [4] -0.038 | [5] -0.026

PATL1 (UniProt Q86TB9)
inactive: [1] -0.019 | [2] -0.004 | [3] 0.095 | [4] 0 | [5] -0.021

POLR2I (UniProt P36954)
inactive: [1] 0.063 | [2] 0.104 | [3] -0.163 | [4] 0.194 | [5] -0.035

POLA1 (UniProt P09884)
inactive: [1] -0.059 | [2] 0.105 | [3] 0.101 | [4] -0.012 | [5] 0

PDE6D (UniProt O43924)
inactive: [1] -0.053 | [2] 0.238 | [3] -0.004 | [4] -0.13 | [5] 0.017

PTDSS1 (UniProt P48651)
inactive: [1] -0.027 | [2] -0.072 | [3] -0.115 | [4] 0.042 | [5] 0.017

PKN1 isoform 2 (UniProt Q16512)
inactive: [1] -0.077 | [2] 0.079 | [3] 0.069 | [4] 0.015 | [5] 0

PARP16 isoform 3 (UniProt Q8N5Y8)
UniProt Q8N5Y8, sequence (Q8N5Y8 whole entry, looked up): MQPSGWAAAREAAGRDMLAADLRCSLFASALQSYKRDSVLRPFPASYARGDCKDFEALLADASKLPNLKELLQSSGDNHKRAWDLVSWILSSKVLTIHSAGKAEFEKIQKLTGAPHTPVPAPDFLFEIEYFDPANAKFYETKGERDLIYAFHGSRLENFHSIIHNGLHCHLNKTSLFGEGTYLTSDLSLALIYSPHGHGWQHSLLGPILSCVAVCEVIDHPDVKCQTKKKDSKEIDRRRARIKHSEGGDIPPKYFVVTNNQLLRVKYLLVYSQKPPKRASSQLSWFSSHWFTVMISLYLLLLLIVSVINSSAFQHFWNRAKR
inactive: [1] -0.019 | [2] -0.019 | [3] 0.012 | [4] -0.041 | [5] 0.001

PLK1 (UniProt P53350)
UniProt P53350, sequence (P53350 whole entry, looked up): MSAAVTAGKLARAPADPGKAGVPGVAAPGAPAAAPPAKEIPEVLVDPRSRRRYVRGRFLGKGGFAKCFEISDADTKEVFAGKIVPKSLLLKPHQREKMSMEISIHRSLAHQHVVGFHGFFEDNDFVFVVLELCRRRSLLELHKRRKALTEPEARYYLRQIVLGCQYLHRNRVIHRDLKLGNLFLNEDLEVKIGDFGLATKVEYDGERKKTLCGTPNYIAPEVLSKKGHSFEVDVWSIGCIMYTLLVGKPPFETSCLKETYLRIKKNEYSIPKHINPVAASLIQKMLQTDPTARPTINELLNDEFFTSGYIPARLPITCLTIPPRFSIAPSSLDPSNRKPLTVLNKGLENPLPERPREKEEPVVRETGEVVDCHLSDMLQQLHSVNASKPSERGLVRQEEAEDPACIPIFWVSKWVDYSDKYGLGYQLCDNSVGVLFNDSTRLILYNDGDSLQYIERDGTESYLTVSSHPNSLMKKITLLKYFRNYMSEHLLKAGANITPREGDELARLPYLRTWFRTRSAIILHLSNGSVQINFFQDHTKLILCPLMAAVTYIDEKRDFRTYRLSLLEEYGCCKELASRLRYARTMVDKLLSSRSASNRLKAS
inactive: [1] 0.02 | [2] 0.037 | [3] 0.019 | [4] -0.012 | [5] 0.007

PKM (UniProt P14618)
inactive: [1] -0.008 | [2] 0.032 | [3] 0.004 | [4] -0.005 | [5] 0.026

PTGES3 (UniProt Q15185)
inactive: [1] -0.009 | [2] 0.016 | [3] 0.067 | [4] -0.046 | [5] -0.063

PRKAB2 (UniProt O43741)
inactive: [1] -0.133 | [2] 0.084 | [3] -0.087 | [4] -0.117 | [5] -0.077

PRUNE1 (UniProt Q86TP1)
UniProt Q86TP1, sequence (Q86TP1 whole entry, looked up): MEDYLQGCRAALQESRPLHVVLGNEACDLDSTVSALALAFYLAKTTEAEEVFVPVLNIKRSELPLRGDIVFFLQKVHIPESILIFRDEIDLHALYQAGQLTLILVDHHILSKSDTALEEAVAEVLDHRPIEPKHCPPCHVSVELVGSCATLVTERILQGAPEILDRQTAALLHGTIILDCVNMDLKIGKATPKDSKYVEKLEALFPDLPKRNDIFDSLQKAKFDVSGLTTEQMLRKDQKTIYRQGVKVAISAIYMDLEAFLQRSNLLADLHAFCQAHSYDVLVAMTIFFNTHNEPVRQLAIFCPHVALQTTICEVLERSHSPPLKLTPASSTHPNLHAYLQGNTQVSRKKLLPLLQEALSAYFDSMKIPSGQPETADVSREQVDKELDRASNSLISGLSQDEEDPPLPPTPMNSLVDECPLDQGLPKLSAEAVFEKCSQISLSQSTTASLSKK
inactive: [1] -0.025 | [2] -0.002 | [3] 0.023 | [4] 0 | [5] -0.007
